Bioassay records from PubChem.
This is a sample that favours compounds with a hit; in the whole collection about 6.2% have one here.
HT1080 IDH1KD tx: HT-1080 IDH1 knockdown cell toxicity (counter line). actives 2% (n = 360,000). AID 686971. Potency, µM (doses to about 46.1 µM), for the others: at the top dose activity, negative = toxicity, actives largely listed as cytotoxic. HT-1080 IDH1 knockdown viability, ATP luminescence, 48 h;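 further: 0% = DMSO wells and -100% = cell-free medium wells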
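HT-1080-IDH1KD cells (IDH1 knocked down), 750/well in RPMI with 5% FBS, treated with compound 48 h at 37 degrees C. Viability by CellTiter-Glo luminescence, normalised to DMSO and no-cell wells; concentration-response curves classed.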
KB-3-1 cytotox: KB-3-1 parental cell cytotoxicity; AID 1347075; KB-3-1 viability, CellTiter-Glo ATP luminescence, 72 h; Potency, µM (titrated, usually from 46.1 µM), hits mostly cytotoxic; actives 1.4% (n = 400,000); further: on the % scale 0 is the no-effect control and ±100 the full control effect; nearly all actives have a fitted effect of over 60% in size
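Viability of parental KB-3-1 cells, measured by CellTiter-Glo luminescence, followed a 72 h incubation at 37 °C with pinned compounds in phenol-red-free DMEM containing 10% FBS.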
ATXN2 expr inh: inhibitors of ATXN2 expression | HEK-293 ATXN2-luciferase reporter, luminescence, 24 h | Potency, µM (top dose mostly 57 µM), for inactives: at the highest dose activity change, negative = inhibition, most hits filed as inhibitors | actives 0.72% (n = 360,000); further: on the % scale 0 is the no-effect control and ±100 the full control effect; nearly all actives have a fitted effect of over 55% in size
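ATXN2-luciferase reporter cells (luciferase flanked by upstream and downstream ATXN2 gene portions) were treated 24 h at 37 °C with compounds at up to 57 uM. SteadyGlo luminescence gave expression; GF-AFC fluorescence gave viability.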
HT1080-NT tox: kills 2HG-producing HT-1080-NT fibrosarcoma cells | HT-1080-NT fibrosarcoma viability, CellTiter-Glo ATP luminescence, 48 h | Potency, µM (series often up to 46.1 µM), inactives show at the highest dose activity, negative = less viability, actives largely listed as cytotoxic | actives 1.6% (n = 360,000) | AID 686970;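 further: NT is the 2HG producing partner of a matched IDH1 knockdown line; 0% = DMSO-treated cells and -100% = media-only wells without cells; nearly all actives have a fitted effect of over 55% in size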
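HT-1080-NT fibrosarcoma cells (2HG-overproducing), 750 cells/well in RPMI with 5% FBS, dosed after 2 h and incubated 48 h at 37C. CellTiter-Glo luminescence normalized to DMSO and no-cell wells; concentration-response curves fitted and classed.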
KB-V1 MDR tox: KB-V1 MDR subline cytotoxicity; KB-V1 MDR cells viability, CellTiter-Glo, 72 h; Potency, µM (highest dose often 46.1 µM), usual class: cytotoxic; actives 3.4% (n = 400,000); AID 1347076; further: on the % scale 0 is the no-effect control and ±100 the full control effect; nearly all actives have a fitted effect of over 60% in size
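Potencies derive from concentration-effect curves fitted to normalized luminescence (CellTiter-Glo) of KB-V1 cells treated for 72 h at 37 degrees C in phenol-red-free DMEM containing 10% FBS.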
S2 tox: viability counter-screen for ATXN expression inhibitors. S2 cells (HEK-293 line with an ATXN2-luciferase reporter) viability, CellTiter-Fluor protease fluorescence, 24 h. AID 651635. actives 0.49% (n = 400,000). Potency, µM (doses to about 56.7 µM), actives largely listed as cytotoxic; further: nearly all actives have a fitted effect of over 40% in size
* marks the source's active call; other numbers are inactive results; i = inactive; u = inconclusive; x = no result given; [ ] = another dose, or the depositor's remark. The call rests on the fitted dose curve; in most records, active means well fitted curve in the direction sought with a large enough effect; inconclusive means small, poorly fitted or top-dose-only effect, or another doubt; inactive means no such curve, though single readings can be large; an effect the other way counts as inactive or inconclusive. Potency means the concentration at half of the fitted maximal effect.

SMILES	HT1080 IDH1KD tx	KB-3-1 cytotox	ATXN2 expr inh	HT1080-NT tox	KB-V1 MDR tox	S2 tox
Cc1cc(CNC(=O)c2cnn(-c3ncc4c(n3)-c3ccccc3CC4)c2C2CC2)on1	x	x	x	x	x	i
COc1ccc(NC(=O)CSC2=C(C#N)C(c3ccco3)C3=C(CCCC3=O)N2)c(OC)c1 (centres undefined)	11%	i	5%	3%	i	i
CN1CCN(c2ccc(Cl)cc2NC(=O)C2COc3ccccc3O2)CC1 (centres undefined)	u	u	-8%	15µM*	i	i
CCN(CC)CCNC(=O)C1CCN(S(=O)(=O)c2c(C)noc2/C=C/c2ccccc2F)CC1	u	i	13µM*	u	u	u
CC(=O)c1cccc(NC(=O)CCCOc2ccc(C)cc2)c1	5%	i	1%	-2%	u	i
O=C(Nc1cccc(S(=O)(=O)N2CCCCC2)c1)c1ccc([N+](=O)[O-])o1	5.2µM*	u	u	10µM*	u	u
Cc1cccc(Cn2c(C)c(CNC3CCCCC3)c(C(=O)O)c2C)c1	x	i	16%	x	u	i
Fc1ccc(Nc2nc(-c3cccc(Cl)c3)c3c(n2)-c2ccccc2OC3)c(F)c1	x	i	-2%	x	i	i
c1ccc(N2CCN(c3nc(NCc4ccco4)c4ccccc4n3)CC2)cc1	18µM*	u	u	16µM*	12µM*	u
O=C(NCc1ccc(Cl)cc1)c1ccc2oc(=O)n(Cc3ccccc3)c2c1	x	i	-38%	x	u	u
N#CC1=C(N)Oc2c(ccc3cccnc23)C1c1ccccc1 (centres undefined)	u	5.2µM*	-35%	u	i	u
CCCn1c2ccccc2c2cnn(CC(=O)NCCc3ccc(S(N)(=O)=O)cc3)c(=O)c21	x	i	-12%	x	i	i
O=C(Cc1ccc(-c2ccccc2)cc1)NCc1cccnc1	8.2µM*	15µM*	-24%	u	u	i
Cc1ccc(C(=O)NCCCn2ccnc2)cc1[N+](=O)[O-]	u	i	u	-12%	i	i
COc1ccccc1-c1nc(-c2ccccc2)nc(N2CCN(C)CC2)c1C#N	21µM*	u	9%	16µM*	i	i
C=C1C(=CC=C2CCC[C@]3(C)[C@@H]([C@H](C)CCCC(C)(C)O)CC[C@@H]23)C[C@@H](O)C[C@@H]1O	x	x	35%	x	x	x
Cc1nc(NS(=O)(=O)c2ccc(Cl)s2)c2c3c(sc2n1)CCCC3	u	u	x	u	12µM*	i
CC1(C(=O)NCCC(F)(F)F)Cc2c(-c3ccccc3)ccnc2O1 (centres undefined)	u	u	-13%	-16%	21µM*	i
CC1=C(C(=O)N2CCCCCC2)CC(CC(=O)NCc2cccs2)C(=O)N1CCC1=CCCCC1 (centres undefined)	9%	i	-15%	1%	u	u
CN(C)c1ccc(/C=N/NC(=O)C(=O)/C=C2\NC3(CCCC3)Cc3ccccc32)cc1	-16%	i	6%	-4%	18µM*	u
COc1ccc(N2CCN(C(=O)c3ccc(S(=O)(=O)N4CCOCC4)cc3)CC2)cc1	-4%	i	-3%	5%	16µM*	i
Cc1ccc(C2C=C(c3ccc(Cl)cc3)Nc3nc(NC(=O)c4ccco4)nn32)cc1 (centres undefined)	x	i	-18%	x	u	x
O=C(Nc1cccc(C(=O)Nc2ccc(Cl)cn2)c1)c1ccccc1	3%	i	-4%	-2%	i	i
CC(=O)c1c(C)[nH]c(C(=O)CSc2ncnc3sc(-c4ccccc4)cc23)c1C	u	i	-29%	0%	7.3µM*	u
CS(=O)c1ccccc1-c1nc(-c2ccc([N+](=O)[O-])cc2)no1 (centres undefined)	13%	u	18%	17%	8.2µM*	i
SMILES	HT1080 IDH1KD tx	KB-3-1 cytotox	ATXN2 expr inh	HT1080-NT tox	KB-V1 MDR tox	S2 tox
CCCc1nc(SCC(=O)N2CCOCC2)c2c(C)c(C)sc2n1	0%	i	1%	-5%	9.2µM*	i
CCOc1ccc(CCNC(=O)Cc2ccc(NC(=O)C3=C(C)OCCS3)cc2)cc1	1%	i	x	-4%	i	i
Cc1cccc(Nc2ncnc3c2cnn3Cc2ccccc2)c1	-9%	i	x	-1%	i	i
Cc1cccc(C)c1Nc1nnc(SCc2nc3ccccc3s2)s1	-2%	i	60%	-2%	16µM*	i
CCOc1ccccc1NC(=O)c1ccccc1-c1ccccc1	2%	i	-15%	-3%	i	i
CCOc1ccc(S(=O)(=O)N2CCOCC2)c2ccccc12	-8%	i	-12%	-2%	i	i
O=C1CC(SC(=Nc2ccccc2)Nc2ccccc2)C(=O)N1c1ccc(Cl)c(Cl)c1 (centres undefined)	u	u	-35%	u	16µM*	i
CC(=O)Nc1ccc(NC(=O)C2Cc3c(-c4ccc5c(c4)OCO5)ccnc3O2)cc1 (centres undefined)	27%	i	6%	19%	i	i
Cc1ccc(OCCn2cc(/C=C(\C#N)C(=O)NCC3CCCO3)c3ccccc32)cc1C (centres undefined)	9%	i	-3%	-6%	u	i
CC(=NNc1nc2ccccc2s1)c1ncccn1	1.2µM*	2.3µM*	u	u	1.3µM*	1.4µM*
COc1ccc(CCNC2=C(Cl)C(=O)N(CCc3ccc(OC)c(OC)c3)C2=O)cc1OC	-11%	u	u	0%	21µM*	u
CCN(CC(=O)NCc1ccc(F)cc1)C(=O)COc1ccc(C)c(C)c1	-2%	i	-5%	1%	18µM*	i
CCN(CC(=O)N1CCC(C(N)=O)CC1)S(=O)(=O)c1cc(Cl)ccc1Cl	11%	i	12%	16%	i	i
CNC(=S)N/N=C/c1c(C)c(C(=O)c2ccc(F)cc2)n2ccccc12	-10%	i	-15%	-11%	i	u
CC(C)(C)C(=O)Nc1nc2nc(-c3ccccc3)cc(=O)n2[nH]1	x	i	0%	x	i	i
O=C(O)C1(Cc2cccc(Nc3nccs3)n2)CCC(Oc2cccc(Cl)c2F)CC1 (centres undefined)	x	x	14%	x	x	x
CC1CCN(S(=O)(=O)c2ccc3c(c2)N(CC(=O)NCCN(C)C)C(=O)CS3)CC1	x	i	14%	x	u	u
COc1ccc(CCNc2nnc(Sc3nnnn3-c3ccccc3)s2)cc1OC	2µM*	4.1µM*	-28%	3.5µM*	15µM*	u
CC(C)CNC(=O)c1cccc(NC(=O)c2ccco2)c1	24%	i	5%	1%	i	i
